PPC-1+TRAIL kill = compounds killing PPC-1 cancer cells with TRAIL present (potentiator screen, no TRAIL-free arm); PPC-1 cells + TRAIL, ATPLite viability luminescence; cell killing (% activity), % at 4 µM or 5 µM; 220,000 tested, 0.41% active; AID 1443;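 active means cell killing above 50% in the first pass at 4 µM, then a duplicate retest at 5 µM averaging 50% or more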;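 further: plate controls were cells with TRAIL plus DMSO for no effect and medium-only wells lacking cells for full effect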
C8 TRAIL sens = caspase-8 TRAIL sensitization; NB7+C8 cells + TRAIL, ATPlite viability luminescence; inhibition (viability loss, TRAIL sensitization), % at 10 µM; 360,000 tested, 1% active; AID 624354;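 active means compounds causing at least 50% loss of cell viability in the single-dose screen, relative to plate controls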
STAT3 inh = STAT3 signaling inhibition | U3A cells, IL-6 STAT3-luciferase reporter, luminescence; host cell line lacks STAT1 | inhibition, % at 5.5 µM | 190,000 tested, 0.89% active | AID 862;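 active means inhibition above the mean inhibition across all screened compounds plus 3 SD, cut at about 44% in these data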;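 further: 0% = DMSO only wells and 100% = 100 µM nifuroxazide control wells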
HSF1 inhib = HSF1 inhibition | 300,000 tested, 0.77% active | activity change, negative = inhibition, % at 7.5 µM (by protocol) | NIH3T3-HGL HSE-luciferase, MG132-induced, luminescence 8 h; active compounds read low;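 active means more than half of replicate wells show activity change below -50%, luminescence cut by over half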;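 further: luciferase reports HSF-1 transcriptional activity via heat shock element; 0% = median of DMSO wells and -100% = zero luminescence signal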
STAT1 inh = inhibitors of IFN-gamma induced STAT1 signaling. NIH 3T3 STAT1-luciferase reporter, luminescence. inhibition, % at 5.5 µM. 200,000 tested, 0.35% active. AID 920;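 active means inhibition above a set limit, the mean inhibition across all tested compounds plus 3 SD, cut at about 34% in these data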;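 further: 0% = IFN-gamma with DMSO and 100% = IFN-gamma with 300 µM nifuroxazide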
HSP90 inh = HSP90 refolding inhibition in rabbit reticulocyte lysate. luciferase refolding luminescence, 3 h. AID 1789. 290,000 tested, 0.91% active. inhibition, % at 5.6 µM;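 active means inhibition above the screen-wide mean plus 3 SD, computed separately per campaign, cut at about 16% in these data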;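 further: 0% = DMSO wells and 100% = 60 µM geldanamycin wells; inhibitors lower the luminescence because luciferase stays unfolded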
An asterisk follows results filed as active; . = no result shown; ! = not active in a repeat. Sampled rows, rich in hits. Any-hit rate of the full collection: about 2.4%.

SMILES	PPC-1+TRAIL kill	C8 TRAIL sens	STAT3 inh	HSF1 inhib	STAT1 inh	HSP90 inh
COc1cccc(-c2cnc(C(O)c3ccc(CN4CCCC4)cc3)[nH]2)c1 (centres undefined)	.	-2.1	.	.	.	.
Cc1nc(C(=O)NNC(=O)c2cccc(Cl)c2)c(C(F)(F)F)o1	0.1	6.5	.	-71.4*	.	2.2
CCN(C(=O)COC(=O)C1CC1C)c1c(N)n(Cc2ccccc2)c(=O)[nH]c1=O (centres undefined)	.	-3.3	.	.	.	.
CCOC(=O)CC1(CC)Oc2ccccc2N1S(=O)(=O)c1ccc(C)cc1 (centres undefined)	.	-8.6	.	.	.	.
CCOC(=O)C1(C)CCCN(C(=O)c2ccc(F)cc2Cl)C1 (centres undefined)	.	-14.6	.	.	.	.
COc1ccc(/C=N/Nc2nncc3ccccc23)c(OC)c1	14.5	8.8	16.4	3.2	-52.0	2.8
C=CCn1c2ccccc2c(=O)c2cc(C#CC[C@@H](C)O)ccc21	.	52.5*	.	.	.	.
Cc1ccc(NC(=O)CSc2nc3ccc(Nc4nc(N5CCOCC5)nc(N5CCOCC5)n4)cc3s2)cc1	.	55.2*	.	.	.	2.5
CCOC(=O)C1=CCN(S(=O)(=O)c2ccccc2C)C1c1ccc(Cl)cc1 (centres undefined)	.	59.4*	.	.	.	.
COC(=O)C(C(=O)OC)c1ccccc1NC(=O)OCc1ccccc1	.	-21.5	.	.	.	.
CC1CCc2c(sc3nc(C(C)(C)C)nc(N4CCN(C(=O)CCl)CC4)c23)C1 (centres undefined)	.	94.3*	.	-5.3	.	4.5
CN(C)c1cccc(C(=O)OCC(=O)N(Cc2ccccc2)C2CCS(=O)(=O)C2)c1 (centres undefined)	13.2	-3.4	8.2	0.6	-4.1	-1.8
COCCN1Cc2cccc(C(=O)Nc3ccc4c(c3)OCCO4)c2C1=O	2.4	-5.9	28.5	-52.3*	-3.5	7.6
COc1ccc2c(c1O)C(=O)c1ccccc1C2=O	10.3	.	.	2.8	-4.8	3.3
O=C(Nc1nc(-c2cccs2)cs1)c1ccc(Cl)cc1	11.7	3.8	10.5	4.6	-22.3	2.9
CCCCS(=O)(=O)/C=C\C=C/S(=O)(=O)CCCC	32.6	44.8	16.0	-83.0*	-225.5	9.2
COCCN1C(=O)CN(S(C)(=O)=O)CC1(C)C(=O)NCc1ccccc1 (centres undefined)	.	3.9	.	.	.	.
CC(/C=N/NC(=O)c1cccs1)=C\c1ccccc1	20.6	58.4*	32.0	28.0	-38.1	0.9
CCn1cc(Cl)c(C(=O)Nc2ccc3c(c2)OCCO3)n1	48.2	52.0*	39.5	8.6	-7.8	3.7
c1ccc(-c2csc(Nc3ccc4c(c3)OCCO4)n2)cc1	37.1	18.9	6.1	-2.9	-42.1	13.3
O=C(Cn1ncc(Cl)c(Cl)c1=O)N1CCc2ccccc21	31.3	96.2*	12.6	-5.3	3.5	1.2
CNC(=O)c1cc(Oc2ccc(NC(=O)Nc3ccc(Cl)c(C(F)(F)F)c3)cc2)ccn1	.	71.3*	.	.	.	.
O=C1c2cccc(NCCCNCCO)c2C(=O)c2cccc(NCCCNCCO)c21	.	57.0*	.	.	.	.
COc1ccc(NC(=O)CSc2nnc(-c3cccc(O)c3)o2)cc1	.	-0.9	.	-9.5	.	-2.2
O=C(NCCC(F)(F)F)C1Cc2c(-c3ccc(Cl)cc3)ccnc2O1 (centres undefined)	.	8.3	.	.	.	.
SMILES	PPC-1+TRAIL kill	C8 TRAIL sens	STAT3 inh	HSF1 inhib	STAT1 inh	HSP90 inh
Cc1cc(C)c2c(c1)/C(=N/NS(=O)(=O)c1ccc(Br)cc1)CCC2	32.3	-17.7	1.6	-54.3*	2.1	0.6
O=C(O)C1CCCCC1C(=O)NCCCc1ccccc1 (centres undefined)	2.3	-19.0	0.8	-3.6	-0.5	0.8
Cc1onc(-c2c(F)cccc2Cl)c1C(=O)c1ccc(F)cc1	8.7	13.9	.	-8.1	.	0.6
O=C(Cn1cc([N+](=O)[O-])cn1)NCC1CCCO1 (centres undefined)	12.8	-6.1	0.2	-62.9*	0.1	-4.5
CNS(=O)(=O)c1cccc(C(=O)OCC(=O)Nc2ccc(N3CCCCC3)cc2)c1	15.3	-2.3	3.1	2.3	-6.3	3.3
C=CCNc1cc(C)oc(=O)c1C(=O)CCC	10.3	2.0	-5.3	-68.0*	3.7	3.3
COCC(=O)N(C)C[C@@H]1Oc2ncc(Br)cc2C(=O)N([C@@H](C)CO)C[C@H]1C	.	8.7	.	.	.	.
O=C(N(c1ccccc1)c1ccccc1)N(c1ccccc1)c1ccccc1	19.1	11.4	.	11.6	.	7.5
COc1cccc(CNc2nc3cc(-c4cccc(Cl)c4)sc3c(=O)n2C)c1	.	7.5	.	.	.	.
CCCCNC(=O)c1ccc(Cc2cn(C)c3ccccc23)nc1	.	-13.2	.	.	.	.
COc1ccc2nc(N=Nc3ccc(O)c4ccccc34)sc2c1	41.1	54.9*	-28.8	-16.5	15.6	3.1
c1cc(-c2noc(-c3ccc4c(c3)OCO4)n2)ccn1	.	.	18.0	.	-18.1	2.6
O=c1[nH]c(Nc2ccccn2)cc2ccccc12	.	-6.2	.	-38.3	.	.
CCOC(=O)c1cc([N+](=O)[O-])cc([N+](=O)[O-])c1Sc1ncnc2nc[nH]c12	.	67.3*	.	.	.	.
COCc1cc(C)nc(SCC(=O)Nc2ccccc2C)c1C#N	-5.8	-1.8	11.5	-2.8	16.1	-1.2
Cc1cc(C(=O)COC(=O)c2ccc[nH]c2=O)c(C)n1-c1ccccc1F	41.7	58.6*	.	-51.3*	.	4.9
COc1ccc2c(c1)C1OCCC1C(c1ccco1)N2 (centres undefined)	.	83.4*	.	30.9	.	.
COC(=O)[C@@]12C[C@@H](CC(=O)NCc3cccs3)C(=O)N(Cc3ccco3)C1=CCC(C)(C)C2	.	-11.2	.	.	.	.
COc1ccc(-c2cc3cc(OC)c(OC)cc3cn2)cc1	.	-0.7	.	.	.	.
Cc1cc(C)c(NC(=O)Nc2ccc3c(c2)OCO3)c(C)c1	.	-7.5	.	-75.2*	.	-0.6
Fc1ccc(N/N=C/c2ccncc2)c(F)c1	9.3	8.8	12.5	8.9	-32.3	-2.7
COc1ccccc1-c1cccc(-c2nc(C(=O)N3CCCCC3)cc3c2[C@@H](CCO)N(S(=O)C(C)(C)C)C3)c1 (some centres undefined)	.	1.3	.	.	.	.
COC(=O)C1=C(C)N(CCCC(=O)O)C(=O)NC1c1ccc(C#N)cc1 (centres undefined)	.	-4.0	.	-66.4*	.	.
O=C(Cn1cc(C(=O)c2ccco2)c2ccccc21)NC1CCCCC1	20.2	22.3	-5.1	-87.0*	9.3	-0.2
COc1ccc2cc(/C=N/O)c(Cl)nc2c1	19.1	-29.2	8.7	2.2	-33.0	2.4
CCc1ccc2[nH]c(O)c(N=Nc3nc(-c4ccccc4)cs3)c2c1	-9.4	9.3	16.2	-89.0*	-11.6	-0.9
Cc1ccccc1S(=O)(=O)NC(=O)C1(C)CCN1C(=O)Cc1ccccc1Cl (centres undefined)	.	-16.8	.	.	.	.
CCOC(=O)[C@@H]1CSCCS(=O)(=O)N1	.	-3.2	.	.	.	.
Cc1cc(C)c(C(=O)Nc2ccc3c(c2)OCCO3)c(C)c1	.	0.0	.	.	.	.
O=c1nccc(N/N=C/c2ccccc2O)[nH]1	.	64.2*	.	-4.2	.	16.4*

Screening results as filed in PubChem.
